This is part of a sample that, as a whole, favours compounds with a hit. Of some 83,000 tested, about 20% had one in any assay.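 Results are percent growth after 48 hours of single-concentration exposure. 100 means growth as in untreated cells, lower positive values show inhibition; negative values down to -100 show cell death.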 A number with no mark means an inactive call. Calls of active or inactive are those of the source. How the source made its calls: active means growth percent below 10; inactive means the rest.
Columns and labels:
Assay in all cases: NCI-60 one-dose screen, 48 h (100 = growth as untreated, 0 = no growth, -100 = all killed)
DU-145 prostate = conditions: 10 µM unless noted
K-562 leukemia = conditions: 10 µM unless noted
MALME-3M melanoma = conditions: 10 µM unless noted
MDA-MB-231 breast = conditions: 10 µM unless noted
RXF 393 renal = conditions: 10 µM unless noted
SF-268 CNS = conditions: 10 µM unless noted
SF-295 CNS = conditions: 10 µM unless noted
SF-539 CNS = conditions: 10 µM unless noted
M14 melanoma = conditions: 10 µM unless noted
HCT-15 colon = conditions: 10 µM unless noted
HT29 colon = conditions: 10 µM unless noted
SNB-75 CNS = conditions: 10 µM unless noted
SNB-19 CNS = conditions: 10 µM unless noted
U251 CNS = conditions: 10 µM unless noted
PC-3 prostate = conditions: 10 µM unless noted
SK-MEL-5 melanoma = conditions: 10 µM unless noted
UACC-62 melanoma = conditions: 10 µM unless noted
LOX IMVI melanoma = conditions: 10 µM unless noted
SK-MEL-28 melanoma = conditions: 10 µM unless noted
UACC-257 melanoma = conditions: 10 µM

Row | Compound | growth (DU-145 prostate) | growth (K-562 leukemia) | growth (MALME-3M melanoma) | growth (MDA-MB-231 breast) | growth (RXF 393 renal) | growth (SF-268 CNS) | growth (SF-295 CNS) | growth (SF-539 CNS) | growth (M14 melanoma) | growth (HCT-15 colon) | growth (HT29 colon) | growth (SNB-75 CNS) | growth (SNB-19 CNS) | growth (U251 CNS) | growth (PC-3 prostate) | growth (SK-MEL-5 melanoma) | growth (UACC-62 melanoma) | growth (LOX IMVI melanoma) | growth (SK-MEL-28 melanoma) | growth (UACC-257 melanoma)
1 | C=C1C(=O)O[C@H]2[C@H]1CC/C(COC(=O)NCCc1ccc(OC)cc1)=C\CC[C@@]1(C)O[C@@H]21 | -12.2% (active) | 2.33% (active) | -8.71% (active) | 1.63% (active) | -30.6% (active) | 45.9% | 80.3% | 26.6% | 25.1% | -7.21% (active) | -58.3% (active) | 79.4% | 45.8% | 59.3% | 45.6% | 72.3% | -46.7% (active) | -26.8% (active) | -5.94% (active) | 
2 | CN(C)CCCNC(=O)C(c1ccccc1)c1ccccc1 | 115% | 95.2% | 104% | 102% | 116% | 107% | 102% | 99.4% | 101% | 104% | 95.9% | 94.5% | 97.3% | 98.2% | 99.1% | 103% | 98.8% |  | 109% | 
3 | CC(=O)Nc1ccc2c(c1)/C(=C\C=C/c1ccc([N+](C)(C)C)cc1)c1ccccc1-2 | 73% | 49.5% | 86.5% | 63.7% | 99.1% | 48.6% | 46.5% | 42.4% | 71.5% | 89.1% | 59.2% | -1.84% (active) | 36.6% | 26% |  | 36.1% | 100% | 80.1% | 66.3% | 
4 | CCN(Cc1ccc(CN(CC)C(=O)C(Br)Br)cc1)C(=O)C(Br)Br | 14.1% | 27.1% | 52.6% | 28.2% | 67.9% | 51.6% | 45.9% | 53.6% | 24.9% | 24.5% | 6.76% (active) | 54.9% | 60.8% | -9.38% (active) |  | 12.3% | 18.2% | 37.1% | 36.7% | 
5 | C=C1C(=O)O[C@H]2[C@H]1CC/C(Cn1cc(-c3ccsc3)nn1)=C\CC[C@@]1(C)O[C@@H]21 | -83.5% (active) | -16.2% (active) | -66.4% (active) | -58% (active) | -56.7% (active) | -25.8% (active) | 53.9% | -72.1% (active) | -56.7% (active) | -77.5% (active) | -68.5% (active) | 21.7% | 59.8% | 4.91% (active) | -20.4% (active) | -42.1% (active) | -55.7% (active) |  | -54% (active) | 
6 | Cc1ccc2c(c1)C(C)Cc1c(N(C)C)ncnc1N2C (configuration not stated) | 68.7% | 12.8% | 53.2% | 56.3% | 40.1% | 47.3% | 6.52% (active) | 28.3% | 24.7% | 20.6% | 4.7% (active) | 14% | 43.8% | 21.3% |  | 15% | 33% | 37.7% | 56.6% | 
7 | O=C(/C=C/CN1CCOCC1)Nc1cc2c(Nc3cccc(Cl)c3F)ncnc2cc1OCCOC(F)F | 49.5% | 76% | 64.4% | 68.6% | 68.4% | 65.2% | 81.2% | 81.4% | 94.3% | 69.2% | 66.3% | 63% | 81.7% | 94.1% | 58.9% | 86.9% | 72% | 80.7% | 101% | 
8 | CC/C=C\C[C@H]1C/C=C2/C(=O)C(Cl)=C[C@@H]2C/C=C\CCCC(=O)O1 | -91% (active) | -11.6% (active) | -42.6% (active) | -13% (active) | -90.1% (active) | -55.4% (active) | -63% (active) | -72.6% (active) | -47.1% (active) | -90.8% (active) | -55.6% (active) | -19.9% (active) | -40.2% (active) |  | -69.9% (active) | -62.6% (active) | -53.1% (active) | -91.4% (active) | -43% (active) | 
9 | Cc1ccnc2nc(C(=O)OCC(=O)Nc3ccc(-c4ccccc4)cc3)nn12 | 109% | 61.8% | 115% | 104% | 49.7% | 113% | 92.7% | 95.6% | 99.9% | 105% | 108% |  | 103% | 101% | 102% | 105% | 116% | 99% | 110% | 
10 | Cc1cc(Nc2nc(-c3ccncc3)nc3ccccc23)n[nH]1 | 79.7% | 38.1% | 88.8% | 84.1% |  | 70.1% | 69.9% | 59.5% | 65.7% | 44.2% | 61.3% | -23.4% (active) | 95% | 115% | 61% | 89.1% | 55.3% | 62.7% | 69.1% | 90%
11 | N#Cc1c(NC(=O)c2ccc([N+](=O)[O-])o2)[n+]([O-])c2cc(F)c(F)cc2[n+]1[O-] | 126% | 92.2% | 125% | 114% | 1.39% (active) | 120% | 97% | 137% | 112% | 95.1% | 102% |  | 121% | 102% | 98.8% | 79.6% | 100% | 84.7% | 99.7% | 
12 | O=C(OCCCCOC(=O)n1cnc2ccccc21)n1cnc2ccccc21 | 105% | 101% | 101% | 94.7% | 107% | 98.8% | 98.3% | 102% | 102% | 103% | 97% | 96% | 97.7% |  | 91.8% | 101% | 96.3% | 92.9% | 108% | 
13 | O=S(=O)(NCCCNc1cc(-c2cn(-c3ccccc3)nc2-c2cccc(O)c2)ccn1)c1ccc(Br)cc1 | 31.3% | -21.3% (active) | -27.3% (active) | -20.7% (active) | 2.04% (active) | 17.9% | -55.2% (active) | 18.9% | 0.533% (active) | -18.7% (active) | -24.4% (active) |  | 27.3% |  | 4.26% (active) | -56.3% (active) | -5.16% (active) | -29.5% (active) | -36.2% (active) | 
14 | O=C(c1c[nH]c2ccccc12)C(Sc1nc2ccccc2c(=O)[nH]1)c1ccccc1 (configuration not stated) | 94.3% | 101% | 88.7% | 91.6% | 26.1% | 105% | 93.1% | 89.2% | 104% | 104% | 71.3% | 90.6% | 102% |  | 94.1% | 99.8% | 102% |  | 117% | 
15 | Cc1cc(Nc2nc(C(=O)Nc3ccccc3)nc3ccccc23)n[nH]1 | 66.2% | 48.7% | 61.5% | 85.4% |  | 71% | 53.9% | 78.7% | 50.9% | 29.5% | 84.7% | -0.848% (active) | 97.3% | 72.5% | 51.2% | 59.2% | 59.9% | 54% | 69.5% | 83%
16 | COc1cc2c(cc1OCCCCn1c(-c3cc(=O)c4ccccc4o3)nc3ccccc31)N=C[C@@H]1CCCN1C2=O | 118% | 72.3% | 109% | 87.7% | 51.3% | 107% | 113% | 118% | 105% | 106% | 102% |  | 93.1% | 75.3% | 94.9% | 93.6% | 99.4% | 68.5% | 124% | 
17 | C=C1C(=O)O[C@H]2[C@H]1CC/C(COC(=O)NCc1cc(OC)c(OC)c(OC)c1)=C\CC[C@@]1(C)O[C@@H]21 | 43.3% | 16.3% | 101% | 56.5% | 60.4% | 68.5% | 99.4% | 65.1% | 49.9% | 42.3% | 21.4% | 83.8% | 72.8% |  | 66.1% | 95.2% | 38.8% |  | 63.2% | 
